The compounds below were run on T1, IKK-beta. Conditions: concentration: 1 μM, replicates: in singlicate; n = 1.
T1 construct: gene IKBKB
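Note: KINOMEscan kinase panel screen.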

Structure (SMILES)	%Inh [%]
COC(=O)c1cccc(NC(=O)NCCNc2ccnc(Nc3ccc(F)cc3)n2)c1 [GSK1379883]	0
O=C(Nc1ccccc1)Nc1ccc(Oc2ccc3nccn3n2)cc1	0
Cl.Cl.c1ccc(-c2cc3ccncc3cc2OC2CCNCC2)cc1 [GSK1122999]	98.7
Clc1cc(Nc2ncnc3cc[nH]c23)ccc1OCc1ccccn1	20
Cn1cc(-c2ccc3c(c2)CCN3C(=O)Cc2cccc(C(F)(F)F)c2)c2c(N)ncnc21 [GSK2606414]	7
CNc1nccc(-c2c(-c3ccc(F)cc3)ncn2C2CCN(C)CC2)n1 [SB-222903]	0
N#Cc1ccc(Oc2ccc(Nc3ncnc4cc[nH]c34)cc2Cl)cc1	17
Cl.c1ccc(Cn2ccc3cc(Nc4ncnc5ccccc45)ccc32)cc1 [GW275568]	0
Nc1nc(-c2cccnc2)c(-c2ccnc3ccccc23)s1 [GW684083]	0
O=C(Nc1n[nH]c2nc(-c3ccco3)c(Br)cc12)c1ccc(CN2CCCC2)cc1.O=C(O)[C@H](O)[C@@H](O)C(=O)O [SB-742352]	0
Fc1cccc(COc2ccc(Nc3ncnc4sc(-c5ccc[nH]5)cc34)cc2Cl)c1 [GW707818]	0
Clc1cccc(-c2nc(Nc3ccncc3)c3ccccc3n2)c1 [GW873004]	0
CC(C)(C)OC(=O)NC1CCCN(c2cc(-c3ccc4c(N)n[nH]c4c3)nc(N)n2)C1 (stereo not drawn) [GSK2286096]	0
COc1ccc(-c2oc3ncnc(N)c3c2-c2ccc(OC)cc2)cc1 [SB-589132]	4
Nc1nc(-c2ccccn2)c(-c2ccnc3ccccc23)s1 [GW548057]	0
CCCc1ccc(S(=O)(=O)NC2CCN(c3ccnc(Nc4ccc(OC)cc4)n3)C2)cc1 (stereo not drawn) [GSK1379737]	0
COC(=O)c1c(-c2ccccc2)c2cc(Cl)ccc2c(=O)n1Cc1ccc(S(C)(=O)=O)cc1	0
Cl.Fc1ccccc1COc1ccc(Nc2ncnc3ccc(-c4nnc(C(F)(F)F)o4)cc23)cc1Cl [GW424170]	0

Structure (SMILES)	%Inh [%]
Oc1ccc2ncnc(Nc3ccc(OCc4ccccc4)cc3)c2c1 [GI262866]	16
CSc1nn2c(=O)cc(N3CCOCC3)nc2n1Cc1cccc(Cl)c1Cl [GSK2347225]	0
CCc1nc(-c2cccc(N(C)S(=O)(=O)c3ccccc3)c2)c(-c2ccnc(Nc3ccc(N4CCN(C(C)=O)CC4)nc3)n2)s1 [GSK1645895]	1
COc1cc2ncnc(Nc3ccc(OCc4ccccc4Br)c(Cl)c3)c2cc1OC.Cl [GI261590]	16
Cc1ccc(C)c(NC(=O)NCCNc2ccnc(Nc3ccc(F)cc3)n2)c1 [GSK1379878]	0
CN1CCC(n2cnc(-c3ccc(F)cc3)c2-c2ccnc(NC3CCNCC3)n2)CC1 [SB-229482]	0
CN1c2ccc(-c3ccc(C(=O)NCCO)cc3)cc2-c2[nH]ncc2S1(=O)=O	0
O=C(Nc1ccccc1F)NC1CCN(c2ccnc(Nc3ccc(F)cc3)n2)C1 (stereo not drawn) [GSK1379722]	23
Cn1ccc2ncnc(Nc3ccc(Oc4cccc(Cl)c4)c(Cl)c3)c21	7
CCC(CC)(CC)n1cnc2c(N)ncnc21 [SKF-97620]	8
Cl.Cn1ccc(-c2cccc(Nc3ccnc4cc(-c5nccs5)ccc34)c2)n1 [GW525701]	11
Fc1ccc(Nc2nccc(-c3c(-c4ccc(Cl)cc4)nn4ncccc34)n2)cc1F [GW829058]	29
COc1ccc(NC(=O)c2ccc(-c3cc(-c4nnc(C)o4)ccc3C)cc2)cc1 [GW595885]	24
CS(=O)(=O)CCNCc1ccc(-c2ccc3ncnc(Nc4ccc(OCc5ccccc5)c(Cl)c4)c3c2)o1.Cl [GW574783]	0
CCn1c(-c2ccncc2)nc2cnccc21 [SB-735216]	23
c1ccc(-c2ccc3c(-c4ccnc(Nc5ccc6c(c5)OCCO6)n4)cnn3n2)cc1 [GW818941]	14
Cc1cc(N2CCC(NS(=O)(=O)c3ccc(F)cc3)CC2)nc(Nc2cccc(C#N)c2)n1.O=C(O)C(F)(F)F [GSK1653537]	2
COc1ccc(Nc2nccc(N3CCC(NC(=O)Nc4ccc5c(c4)OCO5)C3)n2)cc1 (stereo not drawn) [GSK1379745]	9

Each compound was assayed on T2, IKK-epsilon. Conditions: concentration: 1 μM, replicates: in singlicate; n = 1.
T2 construct: gene IKBKE

Structure (SMILES)	%Inh [%]
COC(=O)c1cccc(NC(=O)NCCNc2ccnc(Nc3ccc(F)cc3)n2)c1 [GSK1379883]	1
O=C(Nc1ccccc1)Nc1ccc(Oc2ccc3nccn3n2)cc1	0
Cl.Cl.c1ccc(-c2cc3ccncc3cc2OC2CCNCC2)cc1 [GSK1122999]	9
Clc1cc(Nc2ncnc3cc[nH]c23)ccc1OCc1ccccn1	27
Cn1cc(-c2ccc3c(c2)CCN3C(=O)Cc2cccc(C(F)(F)F)c2)c2c(N)ncnc21 [GSK2606414]	4
CNc1nccc(-c2c(-c3ccc(F)cc3)ncn2C2CCN(C)CC2)n1 [SB-222903]	0
N#Cc1ccc(Oc2ccc(Nc3ncnc4cc[nH]c34)cc2Cl)cc1	12
Cl.c1ccc(Cn2ccc3cc(Nc4ncnc5ccccc45)ccc32)cc1 [GW275568]	24
Nc1nc(-c2cccnc2)c(-c2ccnc3ccccc23)s1 [GW684083]	21
O=C(Nc1n[nH]c2nc(-c3ccco3)c(Br)cc12)c1ccc(CN2CCCC2)cc1.O=C(O)[C@H](O)[C@@H](O)C(=O)O [SB-742352]	0
Fc1cccc(COc2ccc(Nc3ncnc4sc(-c5ccc[nH]5)cc34)cc2Cl)c1 [GW707818]	0
Clc1cccc(-c2nc(Nc3ccncc3)c3ccccc3n2)c1 [GW873004]	0
CC(C)(C)OC(=O)NC1CCCN(c2cc(-c3ccc4c(N)n[nH]c4c3)nc(N)n2)C1 (stereo not drawn) [GSK2286096]	12
COc1ccc(-c2oc3ncnc(N)c3c2-c2ccc(OC)cc2)cc1 [SB-589132]	6
Nc1nc(-c2ccccn2)c(-c2ccnc3ccccc23)s1 [GW548057]	22
CCCc1ccc(S(=O)(=O)NC2CCN(c3ccnc(Nc4ccc(OC)cc4)n3)C2)cc1 (stereo not drawn) [GSK1379737]	0
COC(=O)c1c(-c2ccccc2)c2cc(Cl)ccc2c(=O)n1Cc1ccc(S(C)(=O)=O)cc1	0
Cl.Fc1ccccc1COc1ccc(Nc2ncnc3ccc(-c4nnc(C(F)(F)F)o4)cc23)cc1Cl [GW424170]	0

Structure (SMILES)	%Inh [%]
Oc1ccc2ncnc(Nc3ccc(OCc4ccccc4)cc3)c2c1 [GI262866]	0
CSc1nn2c(=O)cc(N3CCOCC3)nc2n1Cc1cccc(Cl)c1Cl [GSK2347225]	28
CCc1nc(-c2cccc(N(C)S(=O)(=O)c3ccccc3)c2)c(-c2ccnc(Nc3ccc(N4CCN(C(C)=O)CC4)nc3)n2)s1 [GSK1645895]	39
COc1cc2ncnc(Nc3ccc(OCc4ccccc4Br)c(Cl)c3)c2cc1OC.Cl [GI261590]	18
Cc1ccc(C)c(NC(=O)NCCNc2ccnc(Nc3ccc(F)cc3)n2)c1 [GSK1379878]	9
CN1CCC(n2cnc(-c3ccc(F)cc3)c2-c2ccnc(NC3CCNCC3)n2)CC1 [SB-229482]	0
CN1c2ccc(-c3ccc(C(=O)NCCO)cc3)cc2-c2[nH]ncc2S1(=O)=O	31
O=C(Nc1ccccc1F)NC1CCN(c2ccnc(Nc3ccc(F)cc3)n2)C1 (stereo not drawn) [GSK1379722]	0
Cn1ccc2ncnc(Nc3ccc(Oc4cccc(Cl)c4)c(Cl)c3)c21	11
CCC(CC)(CC)n1cnc2c(N)ncnc21 [SKF-97620]	0
Cl.Cn1ccc(-c2cccc(Nc3ccnc4cc(-c5nccs5)ccc34)c2)n1 [GW525701]	31
Fc1ccc(Nc2nccc(-c3c(-c4ccc(Cl)cc4)nn4ncccc34)n2)cc1F [GW829058]	0
COc1ccc(NC(=O)c2ccc(-c3cc(-c4nnc(C)o4)ccc3C)cc2)cc1 [GW595885]	0
CS(=O)(=O)CCNCc1ccc(-c2ccc3ncnc(Nc4ccc(OCc5ccccc5)c(Cl)c4)c3c2)o1.Cl [GW574783]	7
CCn1c(-c2ccncc2)nc2cnccc21 [SB-735216]	10
c1ccc(-c2ccc3c(-c4ccnc(Nc5ccc6c(c5)OCCO6)n4)cnn3n2)cc1 [GW818941]	6
Cc1cc(N2CCC(NS(=O)(=O)c3ccc(F)cc3)CC2)nc(Nc2cccc(C#N)c2)n1.O=C(O)C(F)(F)F [GSK1653537]	7
COc1ccc(Nc2nccc(N3CCC(NC(=O)Nc4ccc5c(c4)OCO5)C3)n2)cc1 (stereo not drawn) [GSK1379745]	12

Source: publication PMC5540273 (PLoS ONE, 2017)
